In the library only some 5.4% were active in any assay of this set; here they are far more common.
VACV Venus inh: qHTS for Stage-Specific Inhibitors of Vaccinia Orthopoxvirus: Venus Reporter Primary qHTS. Vaccinia virus Venus reporter expression, fluorescence. Potency, µM (top dose mostly 36.5 µM), without a hit: at the highest dose activity change, negative = inhibition, actives largely listed as inhibitors. 0.46% of 330,000 active. AID 720580, 2013; calls by dose curve; tested in A549 cells; note: nearly all actives have a fitted effect of over 30% in size
MARV entry inh: qHTS for inhibitors of binding or entry into cells for Marburg Virus | Marburg virus pseudotyped entry inhibition, cell reporter | Potency, µM (top dose mostly 37.8 µM), inactives show at the highest dose activity change, negative = inhibition, most hits filed as inhibitors | 1.8% of 300,000 active | AID 540276, 2011; calls by dose curve; tested in HEK293 cells
Sm TGR block: qHTS Assay for the Inhibitors of Schistosoma Mansoni Peroxiredoxins. Schistosoma mansoni thioredoxin glutathione reductase (TGR), Q962Y6. 3% of 360,000 active. purified TGR, DTNB reduction, TNB absorbance 405 nm. Potency, µM (titrated, usually from 114 µM), for inactives: top-dose activity change, negative = inhibition, actives largely listed as inhibitors; active = well fitted inhibition curve with a large enough effect; inconclusive = small, poorly fitted or top-dose-only effect; inactive = no such curve, though single readings can be large or run the other way; note: nearly all actives have a fitted effect of over 60% in size
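TGR 20 nM + NADPH 100 uM (dispensed conc.), cpd preinc 15 min RT; start with NADPH (500 uM addition) then DTNB (15 mM addition). Kinetic TNB absorbance, 405 nm filter. Four-parameter Hill fit across titration.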
FMDV antiviral: High Throughput Screening for Foot and Mouth Disease Virus Antivirals; FMDV antiviral cell-based qHTS; Potency, µM (top dose mostly 57.9 µM), inactives show at the highest dose activity change, negative = inhibition, hits mostly inhibitors; 1.2% of 410,000 active; AID 1159524, 2015; calls by dose curve; tested in HEK293T cells; note: read-out not given here; nearly all actives have a fitted effect of over 45% in size
LASV entry inh: qHTS for Inhibitors of binding or entry into cells for Lassa Virus; Potency, µM (highest dose often 37.9 µM), without a hit: top-dose activity change, negative = inhibition, usual class: inhibitors; AID 540256, 2011; Lassa virus pseudotype entry inhibition, cell reporter; 1.2% of 300,000 active; calls by dose curve; tested in HEK293 cells; note: nearly all actives have a fitted effect of over 50% in size
VACV mCherry inh: qHTS for Stage-Specific Inhibitors of Vaccinia Orthopoxvirus: mCherry Reporter Primary qHTS; AID 720579, 2013; Potency, µM (series often up to 36.5 µM), for the others: top-dose activity change, negative = inhibition, actives largely listed as inhibitors; Vaccinia virus mCherry reporter infection, fluorescence; 0.63% of 310,000 active; calls by dose curve; tested in A549 cells; note: nearly all actives have a fitted effect of over 35% in size
An asterisk follows results filed as active; i = inactive; u = inconclusive; x = not tested or not shown; [ ] = another dose, or the depositor's remark. % is set by controls: 0 for no effect and ±100 for the full control effect; potency is the fitted concentration of half-maximal effect.

SMILES	VACV Venus inh	MARV entry inh	Sm TGR block	FMDV antiviral	LASV entry inh	VACV mCherry inh
C=CCNC(=O)/C(=C\C=C\c1ccccc1)NC(=O)c1ccccc1Cl	-3%	u	2%	34%	u	-3%
COCCCN1C(=O)c2ccc(C(=O)NCc3ccco3)cc2C1=O	-13%	11%	28µM*	23%	4%	x
CN1Cc2sc(NC(=S)NC(=O)c3ccccc3)c(C#N)c2CC1(C)C	23%	u	32µM*	u	u	-9%
CN(C)C(=O)CCc1nc(-c2ccc(C(C)(C)C)cc2)no1	u	u	11%	0%	u	x
CC(=O)Nc1ccc(NC(=O)c2nc(S(=O)(=O)Cc3ccc(F)cc3)ncc2Cl)cc1	-6%	u	3.2µM*	32µM*	u	-23%
Cc1cc(C(=O)NCC2CCC3(CCN(Cc4ccc(F)cc4)CC3)O2)n(C)n1 (stereo not drawn)	-3%	x	x	-12%	x	-6%
CC(=O)Nc1ccccc1OCCOc1ccc(Br)cc1	-23%	u	5%	0%	u	13µM*
O=C1CC(c2ccccc2)CC2=C1C(c1ccccn1)Nc1ccccc1N2 (stereo not drawn)	-10%	5%	-4%	x	-14%	-5%
COC(=O)N[C@@H](c1ccc(Cl)cc1)C(C(C)=O)C(=O)OC (stereo partly drawn)	x	13%[14.2 µM]	x	x	x	x
Cc1ccc(Cl)cc1NS(=O)(=O)c1ccccc1	-8%	u	x	43%	u	-3%
COc1cccc(CNC(=O)CSC2=Nc3ccccc3N=C(c3ccc(F)cc3)C2)c1	-24%	x	31%	0%	-21%[46.1 µM]	-25%
CN(C)S(=O)(=O)c1ccc(N2CCN(S(=O)(=O)c3ccc(F)cc3)CC2)c(Cl)c1	10µM*	u	8%	u	u	10µM*
Cc1cc(C)c(C#N)c(Sc2nc(C)c([N+](=O)[O-])c(C)c2C#N)n1	u	x	x	22µM*	x	u
COc1ccccc1NC(=O)Cn1nnc(-c2ccccc2NC(=O)c2ccco2)n1	-22%	-28%	-16%	u	u	x
CC(NS(=O)(=O)c1ccc(OCC(=O)NCc2ccncc2)cc1)c1ccccc1 (stereo not drawn)	-6%	4.5µM*	-3%	26%	x	3%
COc1ccc(CCNc2ncnc3sc(C(=O)N4CCCCC4)c(C)c23)cc1OC	-20%	x	x	u	x	-23%
FC(F)(F)c1cccc(N2CCN(C(=S)NC3CCCC3)CC2)c1	u	u	-9%	20µM*	-26%	x
CCN1CCN(C(c2cc3cc4c(cc3[nH]c2=O)OCO4)c2nnnn2C(C)(C)CC)CC1 (stereo not drawn)	x	-20%	-1%	21%	-21%	x
CCc1cccc(NC(=O)Cn2c(=O)n3nc(-c4cccc(F)c4)nc3c3ccccc32)c1	u	x	14%	-9%	-2%[46.1 µM]	u
CCCCN(C(=O)Cn1nnc2ccccc21)C(C(=O)NCc1ccco1)c1ccncc1 (stereo not drawn)	-14%	u	56µM*	17%	4%	i
Cn1nc(-c2ccc(C(=O)O)cc2)c2ccccc2c1=O	x	-2%	-12%	-8%	2%	x
COc1ccc(C(=O)N2CCC[C@@]3(CCN(C(=O)Nc4ccccc4)C3)C2)cc1	x	x	x	10%	x	x
CC(C)CC(=O)Nc1ccc(C(=O)CN2CCN(c3ccc(O)cc3)CC2)cc1	-15%	u	5.6µM*	11%	19%[46.1 µM]	-10%
CCCCCc1ccc(OCCC[n+]2ccccc2)c(CCCCC)c1	10µM*	7.1µM*	4%	18µM*	u	10µM*
Cc1cc(C)cc(-n2ccn(CC(=O)Nc3ccccc3C(F)(F)F)c(=O)c2=O)c1	-2%	x	-8%	-8%	0%[46.1 µM]	1%
SMILES	VACV Venus inh	MARV entry inh	Sm TGR block	FMDV antiviral	LASV entry inh	VACV mCherry inh
COc1ccccc1NC(=O)NCC1CC1(Cl)Cl (stereo not drawn)	4%	1%[46.1 µM]	6%	29%	17%[46.1 µM]	6%
Cc1ccn2cc(-c3cc4ccccc4oc3=O)nc2c1	0%	u	u	-42%	1.6µM*	0%
CC(O)CNc1nc2sc3c(c2c(=O)n1CCc1ccccc1)CCCCC3 (stereo not drawn)	-14%	u	4%	13%	26µM*	i
O=C(c1c[nH]c(=O)n(-c2ccccc2)c1=O)N1CCc2ccccc21	x	-5%	70%	-2%	-3%	x
Cc1cccc(C)c1NC(=O)Cn1c(=O)n(Cc2ccc3c(c2)OCO3)c(=O)c2oc3ccccc3c21	-6%	x	3%	-10%	17%[46.1 µM]	-10%
Cc1ccc(NC(=O)CN2C(=O)N/C(=C/c3cc(C)n(-c4ccc(C(=O)O)cc4)c3C)C2=O)cc1	7%	u	45µM*	-1%	0%	3%
Cc1cccn2c(=O)c(C(=O)NCc3ccccc3Cl)c(O)nc12	-13%	21%[46.1 µM]	-3%	-22%	x	-16%
COc1cc(OC)c(NC(=O)C(=O)CC(=O)c2ccc(C)cc2C)cc1Cl	2%	u	-6%	-11%	8.2µM*	u
CN(C)c1ccc(/C=C/N2C=CCc3c2ccc2ccccc32)cc1	i	x	x	x	x	i
O=C1CCCC(=O)N1c1ccc(O)cc1	x	10%	0%[57.1 µM]	-2%	18%	x
O=C(O)C12CC3CC(C1)CC(n1ncc(NCc4ccco4)c(Cl)c1=O)(C3)C2	-1%	4%[46.1 µM]	2.8µM*	-12%	u	-13%
COc1ccc(CNCCC(c2ccc(OC)cc2)c2ccccc2OC)cc1 (stereo not drawn)	-26%	u	-21%	-6%	-15%[46.1 µM]	i
COc1cc(C(=O)NC(c2ccccc2Cl)c2cc(Cl)c3cccnc3c2O)cc(OC)c1OC (stereo not drawn)	-21%	x	5%	-11%	u	11µM*
CC1=NN(c2ccccc2)C(=O)/C1=C\c1ccc(Oc2ccc([N+](=O)[O-])cc2[N+](=O)[O-])cc1	-11%	u	13µM*	u	u	-20%
Cc1csc(SCC(=O)N2CCOc3ccc(C(O)C4CCCCC4)cc3C2)n1 (stereo not drawn)	-11%	x	x	-4%	x	-5%
CCOc1ccc(CNC(=O)CCn2c(=O)c3cccn3c3ccc(F)cc32)cc1	-6%	x	-2%	14%	-2%[46.1 µM]	1%
Cc1ccc(-n2[nH]c(C)c(/C=N/Nc3ccc([N+](=O)[O-])cc3[N+](=O)[O-])c2=O)cc1	-13%	u	-2%	7.9µM*	1%	-18%
Cc1[nH]c2ccccc2c1/C=C/c1nc2ccccc2c(=O)n1CCO	u	u	-3%	-7%	11µM*	u
CC(NC(=O)/C(C#N)=C/c1ccc([N+](=O)[O-])o1)c1ccccc1 (stereo not drawn)	74%	u	1.3µM*	28µM*	u	5%
N#Cc1c(NC(=O)c2cccc3ccccc23)sc2c1CCCC2	x	x	x	x	0.2µM*	x
CC(=O)c1ccc(NC(=O)C2CCN(S(=O)(=O)c3ccc4c(c3)CCCN4C(=O)C3CCC3)CC2)cc1	-14%	x	5%	u	13%[46.1 µM]	-16%
COc1ccc(N(C)S(=O)(=O)c2cccc(C(=O)Nc3ccc(-n4cnnn4)cc3)c2)cc1	x	u	-25%	40µM*	-17%	x
O=C1CSC(=S)N1/N=C/c1cc(Br)c(O)c(Br)c1	i	-10%[46.1 µM]	20µM*	u	7%	134%

Bioassay records: PubChem, National Center for Advancing Translational Sciences (NCATS)
